Laboratory results taken from the antibiotic and cytotoxicity screens of Wong et al. (2023).
Hit rate of the full screen: of about 39,000 compounds, about 3,300 (8.5%) were called active. Many of the other results were omitted from the sample, so actives are more common in it than they were.

System: HepG2
Assay: cytotoxicity call (relative viability < 0.9)
Settings: 10 µM

Structure (SMILES)	cytotoxicity call
CC1CCC2(OC1)OC1CC3C4CCC5CC(O)CCC5(C)C4CCC3(C)C1C2C (stereo unspecified)	inactive
COc1ccccc1CNC(=O)C[C@H]1C[C@H]2c3cc(NC(=O)Cc4ccncc4)ccc3O[C@H]2[C@@H](CO)O1	inactive
O=C(NO)c1ccncc1	inactive
C[C@@H]1CCCCO[C@@H](CN(C)Cc2ccc(C(F)(F)F)cc2)[C@@H](C)CN([C@@H](C)CO)C(=O)c2cc(NS(=O)(=O)c3ccccc3)ccc2O1	active
C[C@@H]1CN([C@@H](C)CO)C(=O)c2cc(NC(=O)Nc3ccc4c(c3)OCO4)ccc2O[C@@H](C)CCCCO[C@@H]1CN(C)S(=O)(=O)c1cccs1	inactive
C[C@@H]1CCCCO[C@@H](CN(C)C(=O)Nc2ccc(C(F)(F)F)cc2)[C@H](C)CN([C@H](C)CO)C(=O)c2cc(N(C)C)ccc2O1	active
C[C@H]1CN([C@@H](C)CO)S(=O)(=O)c2ccc(C#CC3CC3)cc2O[C@@H]1CN(C)Cc1cccc(F)c1	inactive
CN1CCN(C(=O)C[C@@H]2CC[C@H]3[C@@H](COC[C@H](O)CN3CC3CCCC3)O2)CC1	inactive
O=C(CN1CCOCC1)NCC[C@@H]1CC[C@@H](NS(=O)(=O)c2ccc(F)cc2)[C@@H](CO)O1	inactive
C[C@@H]1CCCCO[C@H](CN(C)Cc2ccc3c(c2)OCO3)[C@@H](C)CN([C@@H](C)CO)C(=O)c2cc(NC(=O)CCC(F)(F)F)ccc2O1	inactive
O=C(CCc1cn(-c2ccc(C[C@H]3C(=O)O[C@@H](Cc4ccccc4)[C@H]4[C@@H]5C=CCCC=C5CN43)cc2)nn1)NO	inactive
C[C@@H]1CN([C@H](C)CO)C(=O)Cc2cc(NC(=O)Nc3cccc4ccccc34)ccc2O[C@@H]1CN(C)C(=O)NC1CCCCC1	inactive
C[C@H](CO)N1C[C@H](C)[C@H](CN(C)C(=O)Nc2ccc(C(F)(F)F)cc2)Oc2c(NC(=O)Nc3ccccc3)cccc2C1=O	inactive
C[C@@H]1CCCCO[C@@H](CN(C)S(=O)(=O)c2ccc(F)cc2)[C@H](C)CN([C@@H](C)CO)C(=O)c2cc(NC(=O)Nc3ccc(C(F)(F)F)cc3)ccc2O1	inactive
C[C@H](CO)N1C[C@H](C)[C@@H](CN(C)S(=O)(=O)c2cccs2)OCCCC[C@H](C)Oc2ccc(NC(=O)Cc3ccccc3)cc2C1=O	inactive
COc1cc(C[C@H]2CO[C@H](c3ccc(O)c(OC)c3)[C@@H]2CO[C@H]2O[C@@H](CO)[C@@H](O)[C@@H](O)[C@@H]2O)ccc1O	active
O=C(C[C@@H]1C=C[C@H](NC(=O)c2cccc(F)c2)[C@H](CO)O1)NCCN1CCCC1	inactive
C[C@@H]1CCCCO[C@H](CN(C)S(=O)(=O)c2ccc(Cl)cc2)[C@@H](C)CN([C@@H](C)CO)C(=O)c2cc(NS(=O)(=O)c3ccc(Cl)cc3)ccc2O1	inactive
C[C@@H]1CN([C@@H](C)CO)C(=O)c2cc(NC(=O)Cc3ccccc3)ccc2O[C@@H](C)CCCCO[C@@H]1CN(C)S(=O)(=O)c1ccc(Cl)cc1	inactive
C[C@H]1CCCCO[C@@H](CN(C)C(=O)Nc2ccc(F)cc2)[C@@H](C)CN([C@@H](C)CO)C(=O)c2cc(NC(=O)Nc3ccc(C(F)(F)F)cc3)ccc2O1	inactive
C[C@@H]1CN([C@@H](C)CO)C(=O)c2cc(NS(=O)(=O)c3cccs3)ccc2O[C@@H](C)CCCCO[C@@H]1CN(C)Cc1ccc(C(F)(F)F)cc1	inactive
CC(C)NCC(O)COc1ccc(COCCOC(C)C)cc1.O=C(O)C=CC(=O)O (stereo unspecified)	inactive

Structure (SMILES)	cytotoxicity call
Cc1ccc(C(C)C)c(O)c1	inactive
C[C@@H]1CN([C@@H](C)CO)C(=O)c2cccc(NC(=O)Nc3ccc(C(F)(F)F)cc3)c2O[C@@H]1CN(C)S(=O)(=O)c1ccc(F)cc1	inactive
C[C@H](CO)N1C[C@H](C)[C@@H](CN(C)S(=O)(=O)c2ccc(Cl)cc2)Oc2ccc(NC(=O)Cn3cnnn3)cc2C1=O	inactive
CN1C(=O)c2cc(NC(=O)Cc3cccs3)ccc2OC[C@H]2O[C@@H](CC(=O)NCc3ccc(-c4ccccc4)cc3)CC[C@@H]21	inactive
CNC[C@H]1OCCCC[C@@H](C)Oc2ccc(NC(=O)Nc3ccc(C(F)(F)F)cc3)cc2C(=O)N([C@@H](C)CO)C[C@H]1C	inactive
C[C@@H]1CN([C@H](C)CO)C(=O)Cc2cc(NC(=O)Cn3cnnn3)ccc2O[C@@H]1CN(C)C(=O)Nc1ccc(F)cc1	inactive
COc1ccc(NC(=O)Nc2ccc3c(c2)C(=O)N([C@@H](C)CO)C[C@H](C)[C@H](CN(C)Cc2ccc(C(F)(F)F)cc2)OCCCC[C@H](C)O3)cc1	active
C[C@H]1CCCCO[C@@H](CN(C)Cc2ccccc2)[C@@H](C)CN([C@@H](C)CO)C(=O)c2cc(NC(=O)Nc3ccc(C(F)(F)F)cc3)ccc2O1	active
C[C@@H]1CN([C@@H](C)CO)C(=O)Cc2cc(NC(=O)CCC(F)(F)F)ccc2O[C@@H]1CN(C)Cc1ccc(-c2ccccc2)cc1	inactive
CO[C@H]1CN(C)C(=O)c2cc(NC(=O)CC(F)(F)F)ccc2OC[C@@H](C)N(S(=O)(=O)c2cn(C)cn2)C[C@@H]1C	inactive
COc1cc(/C=C/C(=O)C2=C(NCCc3ccccc3)S[C@H](c3ccc(O)c(OC)c3)CC2=O)ccc1O	inactive
C[C@H]1CN([C@@H](C)CO)C(=O)c2cccc(NC(=O)Nc3cccc4ccccc34)c2O[C@H]1CN(C)Cc1ccc2c(c1)OCO2	inactive
C[C@@H]1CN([C@@H](C)CO)C(=O)c2cccc(NC(=O)C3CCCCC3)c2O[C@H]1CN(C)Cc1ccc(C(=O)Nc2ccccc2N)cc1	inactive
CC(C)NCC(O)c1cc(O)cc(O)c1 (stereo unspecified)	active
COc1ccc(NC(=O)Nc2ccc3c(c2)C(=O)N([C@H](C)CO)C[C@H](C)[C@@H](CN(C)S(=O)(=O)c2ccc(OC)cc2)OCCCC[C@@H](C)O3)cc1	inactive
C[C@H](CO)N1C[C@H](C)[C@@H](CN(C)Cc2ccccc2)OCCCC[C@H](C)Oc2ccc(NC(=O)Nc3cccc4ccccc34)cc2C1=O	inactive
COC(=O)c1c(CC[C@@H](CO)NC(=O)N[C@H](Cn2cc(C3(O)CCCCC3)nn2)C(C)C)oc(C(C)=O)c1C(=O)OC	inactive
C[C@@H]1CN([C@@H](C)CO)C(=O)c2cccc(NS(C)(=O)=O)c2O[C@H]1CN(C)Cc1ccc2c(c1)OCO2	inactive
COc1ccc(S(=O)(=O)N(C)C[C@@H]2Oc3ccc(NC(=O)NC(C)C)cc3CC(=O)N([C@@H](C)CO)C[C@@H]2C)cc1	inactive
CC1(C)C[C@@](CCN)(Cc2ccccc2)CCO1	inactive
C[C@H](CO)N1C[C@H](C)[C@H](CN(C)Cc2ccc(Cl)c(Cl)c2)Oc2ccc(NC(=O)Nc3cccc4ccccc34)cc2CC1=O	inactive
COc1ccc2cc1Oc1ccc(cc1)CC1c3c(cc4c(c3Oc3cc5c(cc3OC)CCN(C)C5C2)OCO4)CCN1C (stereo unspecified)	active

Structure (SMILES)	cytotoxicity call
COc1ccc(S(=O)(=O)N(C)C[C@@H]2OCCCC[C@H](C)Oc3ccc(NC(=O)NC4CCCCC4)cc3C(=O)N([C@@H](C)CO)C[C@@H]2C)cc1	inactive
O=C(NN1CCCCC1)c1nn(-c2ccc(Cl)cc2Cl)c(-c2ccc(C#Cc3ccc(C(F)(F)F)cc3)s2)c1CNS(=O)(=O)N1CCCC1	inactive
C[C@H]1CCCCO[C@@H](CN(C)CC2CCCCC2)[C@@H](C)CN([C@@H](C)CO)C(=O)c2cc(NC(=O)CCCN(C)C)ccc2O1	active
C[C@H](CO)N1C[C@H](C)[C@@H](CN(C)C(=O)Nc2cccc3ccccc23)Oc2ccc(NS(=O)(=O)c3ccc(Cl)cc3)cc2CC1=O	inactive
Cc1ccc(S(=O)(=O)N(C)C[C@H]2Oc3ccc(NS(=O)(=O)c4ccc(F)cc4)cc3CC(=O)N([C@@H](C)CO)C[C@@H]2C)cc1	active
COc1ccccc1C(=O)Nc1ccc2c(c1)C(=O)N(C)[C@@H]1CC[C@H](CC(=O)NCc3ccc(Cl)c(Cl)c3)O[C@@H]1CO2	inactive
C[C@@H]1CN([C@H](C)CO)C(=O)Cc2cc(NC(=O)Nc3ccc(C(F)(F)F)cc3)ccc2O[C@H]1CN(C)Cc1ccc(C(F)(F)F)cc1	inactive
CN1C(=O)c2cc(NC(=O)c3ccc(F)cc3)ccc2OC[C@H]2O[C@H](CC(=O)N3CCOCC3)CC[C@H]21	inactive
COc1nc(N)nc2c1ncn2[C@@H]1O[C@H](CO[P@@](=O)(N[C@@H](C)C(=O)OCC(C)(C)C)Oc2cccc3ccccc23)[C@@H](O)[C@@]1(C)O	active
Cn1c(=O)cc(N2CCC[C@@H](N)C2)n(Cc2cc(F)ccc2C#N)c1=O	inactive
C[C@@H]1CN([C@@H](C)CO)C(=O)c2cc(NC(=O)Nc3ccc4c(c3)OCO4)ccc2O[C@@H](C)CCCCO[C@@H]1CN(C)Cc1ccccc1	active
Clc1ccc2nc(Cl)cc(-c3ccccc3)c2c1	inactive
C[n+]1cc2c3c(ccc2c2ccc4cc5c(cc4c21)OCO5)OCO3.[Cl-]	active
COC(=O)[C@H]1C[C@@]2(C(=O)O)C[C@](C(=O)O)(C[C@@H](C(=O)OC)C2=O)C1=O	inactive
NCCCC[C@@H](N)C(=O)N[C@@H](Cc1c[nH]c2ccccc12)C(=O)N[C@@H](CCCCN)C(=O)O	inactive
C[C@@H]1CCCCO[C@H](CN(C)C(=O)Nc2cccc3ccccc23)[C@@H](C)CN([C@H](C)CO)C(=O)c2cc(NC(=O)NC3CCCCC3)ccc2O1	inactive
C[C@@H]1CN([C@@H](C)CO)C(=O)Cc2cc(NC(=O)c3ccncc3)ccc2O[C@@H]1CN(C)Cc1ccc2c(c1)OCO2	inactive
COCCOC(=O)N1C(=O)[C@@]2(c3ccccc31)[C@H](C(=O)Nc1nc3ccccc3s1)[C@H]1C(=O)O[C@H](c3ccccc3)[C@H](c3ccccc3)N1[C@@H]2c1ccc(OCCO)cc1	inactive
CC(C)(C)OC(=O)C[C@H]1CC=CC[C@H](CC(=O)NCCO)C(=O)N[C@H](Cc2ccccc2)COC1=O	inactive
C[C@H]1CN([C@@H](C)CO)C(=O)Cc2cc(NC(=O)CCCCCC(=O)Nc3ccccc3N)ccc2O[C@@H]1CN(C)Cc1ccc(-c2ccccc2)cc1	inactive
COc1ccc(S(=O)(=O)N(C)C[C@@H]2OCc3cnnn3CCCC(=O)N([C@H](C)CO)C[C@H]2C)cc1	inactive
COc1ccc(NC(=O)N(C)C[C@@H]2OCCCC[C@@H](C)Oc3ccc(NC(=O)CCC(F)(F)F)cc3C(=O)N([C@@H](C)CO)C[C@H]2C)cc1	inactive
